Measured values published in PubChem BioAssay (NCI).
The panel holds about 83,000 compounds, 20% with a hit somewhere; the sample as a whole holds those more often.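 Each cell line was grown in a 96-well plate and treated with one concentration of compound for 48 hours. Values below 10 were considered active.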 Values without a mark were called inactive. Active and inactive are the calls of the source.

These compounds were tested on A549/ATCC NSCLC (assay: NCI-60 one-dose screen, 48 h (100 = growth as untreated, 0 = no growth, -100 = all killed)). Conditions: 10 µM unless noted.
Description: Growth inhibition of the A549/ATCC human Non-Small Cell Lung tumor cell line is measured as a screen for anti-cancer activity. Cells are grown in 96 well plates and exposed to the test compound for 48 hours. Compounds are tested at a single concentration, which is 10^-5 M for most compounds. The reported endpoint is percent growth (GI% or GIPRCNT), where numbers from 0 - 100% represent growth inhibition, and numbers from -100% - 0 represent cell death. For example, a value of 40 represents 60% growth inhibition. A value of 0 means no net growth occurred over the course of the experiment. A value of -40 indicates 40% of cells at the beginning of the experiment died by the end of the experiment. A value of -100 means all cells are dead at the end of the experiment.
NCI-60 Human Tumor Cell Lines Screen was performed using the standard one-dose NCI protocol, which is described in more detail at https://dtp.cancer.gov/discovery_development/nci-60/default.htm.
Compounds with GIPRCNT values below 10 were considered active. Activity score was based on GIPRCNT using the following formula: […]
Score is 0 for GIPRCNT values of 100 or above, 50 for GIPRCNT values of 0, and 100 for GIPRCNT values of -100.

Row | Compound | growth
1 | CC1(C)CC(=O)C2=C(C1)OC(C(=O)c1ccccc1)C2c1cccc(Oc2ccccc2)c1 (stereo not given) | 29.9%
2 | Cc1nc2ccccc2c(/C=C/c2ccc(Cl)cc2)c1C(=O)/C=C/c1ccccc1 | 21.2%
3 | C#CC(F)(F)[C@]1(O)CCC2C3CCC4=CC(=O)CCC4=C3[C@@H](c3ccc(N(C)C)cc3)C[C@@]21C (stereo not given in full) | 64.8%
4 | CCOC(=O)c1c(C)nc2c(c1N)C(=O)C(=O)N2CCc1ccc(OC)c(OC)c1 | 66%
5 | OC1CSSC1Cn1cnc2c(Nc3ccc(F)c(Cl)c3)ncnc21 (stereo not given) | 77.5%
6 | O=C(/C=C/c1ccc(Cl)cc1)c1ccc(-n2cc(CN3CCN(c4cc5c(cc4F)c(=O)c(C(=O)O)cn5C4CC4)CC3)nn2)cc1 | 89%
7 | C=CC(=O)Nc1ccc2ncnc(Nc3cccc(NS(=O)(=O)CCC)c3Cl)c2c1 | 50.8%
8 | CN1CC(c2ccccc2)C(C(=O)c2ccc(Br)cc2)C12C(=O)Nc1ccccc12 (stereo not given) | 92.2%
9 | COc1cc2c(cc1OC)CC[N+](CCC[N+](C)(C)C)=C2 | 97.4%
10 | CCCN1C2CCC1/C(=C\c1ccc(OC)cc1)C(=O)/C2=C/c1ccc(OC)cc1 | 72.6%
11 | CC/C(=C(/c1ccc(Cl)cc1)c1ccc(OCCN(CC)CC)cc1)c1ccc(OC)cc1 | 48.8%
12 | CCCCCCCCNC(=O)[C@@H](N)CSCOC(C)=O | 84.3%
13 | c1ccc2c(-c3cnn4cc(-c5ccc(N6CCNCC6)cc5)cnc34)ccnc2c1 | -65.4% (active)
14 | CC1OC(C(=O)N2CCN(CCO)CC2)CC1COC1CCCCC1 (stereo not given) | 94.2% [50 µM]
15 | COC(=O)c1nc(-c2ccccc2)oc1S(=O)(=O)NCC(c1ccc(Cl)cc1)N1CCCCC1 (stereo not given) | 85.3%
16 | CCN(CC)c1ccc(/C=N/NC(=O)c2ccccc2Nc2ccnc(C(F)(F)F)c2)c(O)c1 | 35.8%
17 | CCOC(=O)/C(=C\c1ccccc1Cl)P(=O)(OCC)OCC | 64.9%
18 | O=C1/C(=C/c2cccc(Br)c2)COc2ccc(O)c(O)c21 | 11.2%
19 | COc1cc2c(c(OC)c1OC)CCC(c1cccc(NC(=O)c3cccc(Cl)c3)c1)O2 (stereo not given) | 85%
20 | COc1ccc(-c2cc(-c3ccc(Nc4nc(Nc5ccc(Cl)cc5)nc(Nc5ccc(Cl)cc5)n4)cc3)no2)cc1 | 62.5%

Row | Compound | growth
21 | COc1ccc(/C=C2/CCc3cc4ccc(OC)cc4[o+]c32)c(O)c1 | 94.9%
22 | COC(=O)c1cc(-c2ccc(OC)c(OC)c2)[nH]c1N/N=C/c1c(Cl)cccc1Cl | 43%
23 | COc1cc(OC)cc(C(=O)Nc2cnc(Nc3ccc(N4CCOCC4)nc3)nc2Oc2ccc(C(F)(F)F)cc2)c1 | 35.4%
24 | N#Cc1c(-c2ccc(F)cc2)cc(-c2cccc(Cl)c2)[nH]c1=O | 46.3%
25 | O=C1c2ccccc2C(=O)c2cc(Cn3c[n+](Cc4ccc5ccccc5c4)c4ccccc43)ccc21 | 91%
26 | CC(Cc1cccc2ccccc12)C(N)=O (stereo not given) | 96.7%
27 | O=c1c(Cc2ccc(F)cc2)cc(-c2ccccc2)nn1C/C(=N/O)c1ccccc1 | 24.2%
28 | O=C(Nc1ncc(Cc2cc(C(F)(F)F)ccc2Cl)s1)C(=S)N1CCOCC1 | 93.8%
29 | CC(C)(C)[C@H](OCc1cn([C@H]2C[C@@H](O)[C@@H](CO)O2)c(=O)[nH]c1=O)c1ccc(C#Cc2ccccc2)cc1[N+](=O)[O-] | 46.5%
30 | COc1ccc(C(c2cc(OC)c(OC)c(OC)c2)n2cncn2)cc1O (stereo not given) | 18.6%
31 | O=C(Nc1ccc2[nH]ncc2c1)c1csc(Nc2ccccc2)n1 | 40.7%
32 | COc1cccc(-c2cc(-c3ccc(Nc4nc(Nc5ccc(Cl)cc5)nc(Nc5ccc(Cl)cc5)n4)cc3)nc(N)c2C#N)c1 | 43%
33 | CCCCCCCCOC(=O)c1c(C)[nH]c(/C=C2\N=C(c3ccc[nH]3)C=C2OC)c1C | -10.9% (active)
34 | COc1ccc(CNc2c3ccccc3nc3ccccc23)cc1OC | 16.3%
35 | CN(C)c1ccc(Cc2cc(-c3ccccc3)nn(C/C(=N/O)c3ccccc3)c2=O)cc1 | 30.2%
36 | N=C(N)c1ccc(-c2ccc(-c3ccc(Cl)cc3Cl)s2)nc1 | 33.1%
37 | O=C(O)c1cc2ccccc2s1 | 104%
38 | O=C(CNc1ncco1)Nc1ccc(S(=O)(=O)c2ccc(NC(=O)CNc3ncco3)cc2)cc1 | 6.88% (active)
39 | O=C(NC1CCCCCC1)c1ccc2c(=O)n3c(nc2c1)CCCCC3 | 97%
40 | COc1cccc(C2C(C#N)=C(N)Oc3c2ccc2ccccc32)c1 (stereo not given) | 26.2%
